Activity calls are given as the source filed them. The call rests on the fitted dose curve; in most records, active means well fitted curve in the direction sought with a large enough effect in the repeat runs; inconclusive means weak or mixed curves; inactive means flat fitted curve, though single readings scatter.
Test: qHTS assay to test for compound auto fluorescence at 460 nm (blue) in HepG2 cell free culture (AID 720685)
Conditions: Cell-free culture medium, blue autofluorescence 405/460 nm; series mostly up to 91.3 µM
Outline: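 Compound (23 nL) or DMSO pinned into cell-free MEM with 10% FBS; blue fluorescence read at 405/460 nm excitation/emission, expressed as auto-fluorescence equivalency to triamterene.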
With Cc1cc2c(s1)Nc1ccccc1N=C2N1CCN(C)CC1 the outcome was “inactive”.
For CCC(=O)c1ccc2c(c1)N(CCCN(C)C)c1ccccc1S2, the outcome was “inactive”.
For CC(=O)Oc1cc(C(C)C)c(OCCN(C)C)cc1C, the fluorescence, % of fluorescent control was -0.0726% [at 18.6 µM] (inactive).
For CC(C)=CCCC(C)CCOC=O (centres undefined), the outcome was “inactive”.
For CCN(CC)CC1CCCCN1CC(=O)N1c2ccccc2C(=O)Nc2cccnc21 (centres undefined), the outcome was “inactive”.
For Cc1ccc(C)c(N)c1, the outcome was “inactive”.
With CCN(CC)CCOc1ccc(Cc2ccccc2)cc1 the outcome was “inactive”.
With CC(C)O the outcome was “inactive”.
For O=c1[nH]c(=O)n([C@H]2C[C@H](O)[C@@H](CO)O2)cc1C(F)(F)F, the outcome was “inactive”.
With Cc1c[nH]c(=S)[nH]c1=O the outcome was “inactive”.
For O=C(CC(=O)C(F)(F)F)c1ccccc1, the outcome was “inactive”.
In the case of CCCCN1C[C@H](O)[C@@H](O)[C@H](O)[C@H]1CO, the outcome is reported as “inactive”.
In the case of CCCCCCOc1ccc(N)cc1, the outcome is reported as “inactive”.
With CC(C)(C)C1CCCCC1=O (centres undefined) the outcome was “inactive”.
For CC1=C2[C@H](/C=C(\C)C(=O)O)CC[C@@H](C)[C@H]2CC1, the outcome was “inactive”.
For CN1C(=O)CC(c2ccccc2)C1=O (centres undefined), the outcome was “inactive”.
With Clc1cccc(-c2cc(Cl)cc(Cl)c2)c1 the outcome was “inactive”.
In the case of O=C(Cl)c1cccc([N+](=O)[O-])c1, the outcome is reported as “inactive”.
With C=O the outcome was “inactive”.
For Cc1c(N)cccc1N, the outcome was “inactive”.
For CCCCCCCCCCCCCCCCOP(=O)([O-])OCC[N+](C)(C)C, the outcome was “inactive”.
For CN(CCCN1c2ccccc2CCc2ccccc21)CC(=O)c1ccc(Cl)cc1, the outcome was “inactive”.
In the case of CCOC(=O)CS, the outcome is reported as “inactive”.
For CCOC(=O)COc1ccc2c(c1)CC(NCC(O)c1cccc(Cl)c1)CC2 (centres undefined), the outcome was “inactive”.
On the % scale 0 is the no-effect control and ±100 the full control effect.
